# Assay results taken from PubChem BioAssay (Tox21).
# Several values for one entry are separate records, joined by “and”; a condition that tells them apart may be missing. Identical values can stand only once. More than one record can exist for a structure, and the calls need not agree. Activity calls are given as the source filed them. Where a call stands in place of a potency, no number is given. Unless noted, calls follow the shape of the dose curve; as a rule, active = well fitted curve in the direction sought with a large enough effect in the repeat runs; inconclusive = weak or mixed curves; inactive = no such curve, though single readings can be large; an effect the other way counts as inactive or inconclusive.
# Assays:
# [1] = qHTS assay to identify small molecule antagonists of the glucocorticoid receptor (GR) signaling pathway - cell viability counter screen (AID 720693); also: nearly all actives have a fitted effect of over 55% in size; also: potency is read from the fitted curve at half-maximal effect
# [2] = qHTS assay for identifying genotoxic compounds that show differential cytotoxicity against isogenic chicken DT40 cell lines with known DNA damage response pathways - wild type cell line (AID 743012); also: nearly all actives have a fitted effect of over 60% in size; also: potency is read from the fitted curve at half-maximal effect
# In short: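 Wild-type DT40 cells (300/well) exposed to compounds for 40 hours at 37 C/5% CO2. Viability read by CellTiter-Glo luminescence after 30 min at room temperature.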
# [3] = qHTS assay for identifying genotoxic compounds that show differential cytotoxicity against isogenic chicken DT40 cell lines with known DNA damage response pathways - Rev3 mutant cell line (AID 743014); also: nearly all actives have a fitted effect of over 55% in size; also: potency is read from the fitted curve at half-maximal effect
# [4] = qHTS assay for identifying genotoxic compounds that show differential cytotoxicity against isogenic chicken DT40 cell lines with known DNA damage response pathways - Rad54/Ku70 mutant cell line (AID 743015); also: nearly all actives have a fitted effect of over 60% in size; also: potency is read from the fitted curve at half-maximal effect
# [5] = qHTS assay to identify small molecule antagonists of the androgen receptor (AR) signaling pathway - cell viability counter screen (AID 743033; also: nearly all actives have a fitted effect of over 45% in size)
# [6] = biological target: Androgen receptor (Homo sapiens) (UniProt P10275); experiment: qHTS assay to identify small molecule antagonists of the androgen receptor (AR) signaling pathway (AID 743035; active = well fitted inhibition curve with a large enough effect in the signal ratio in the repeat runs, not every such curve was filed as active; inconclusive = weak or mixed curves, or effect the other way; inactive = no such curve, though single readings can be large or run the other way; the % refers to the signal ratio; also: potency is read from the fitted curve at half-maximal effect)
# Androgen receptor (Homo sapiens), sequence (P10275 whole entry, looked up): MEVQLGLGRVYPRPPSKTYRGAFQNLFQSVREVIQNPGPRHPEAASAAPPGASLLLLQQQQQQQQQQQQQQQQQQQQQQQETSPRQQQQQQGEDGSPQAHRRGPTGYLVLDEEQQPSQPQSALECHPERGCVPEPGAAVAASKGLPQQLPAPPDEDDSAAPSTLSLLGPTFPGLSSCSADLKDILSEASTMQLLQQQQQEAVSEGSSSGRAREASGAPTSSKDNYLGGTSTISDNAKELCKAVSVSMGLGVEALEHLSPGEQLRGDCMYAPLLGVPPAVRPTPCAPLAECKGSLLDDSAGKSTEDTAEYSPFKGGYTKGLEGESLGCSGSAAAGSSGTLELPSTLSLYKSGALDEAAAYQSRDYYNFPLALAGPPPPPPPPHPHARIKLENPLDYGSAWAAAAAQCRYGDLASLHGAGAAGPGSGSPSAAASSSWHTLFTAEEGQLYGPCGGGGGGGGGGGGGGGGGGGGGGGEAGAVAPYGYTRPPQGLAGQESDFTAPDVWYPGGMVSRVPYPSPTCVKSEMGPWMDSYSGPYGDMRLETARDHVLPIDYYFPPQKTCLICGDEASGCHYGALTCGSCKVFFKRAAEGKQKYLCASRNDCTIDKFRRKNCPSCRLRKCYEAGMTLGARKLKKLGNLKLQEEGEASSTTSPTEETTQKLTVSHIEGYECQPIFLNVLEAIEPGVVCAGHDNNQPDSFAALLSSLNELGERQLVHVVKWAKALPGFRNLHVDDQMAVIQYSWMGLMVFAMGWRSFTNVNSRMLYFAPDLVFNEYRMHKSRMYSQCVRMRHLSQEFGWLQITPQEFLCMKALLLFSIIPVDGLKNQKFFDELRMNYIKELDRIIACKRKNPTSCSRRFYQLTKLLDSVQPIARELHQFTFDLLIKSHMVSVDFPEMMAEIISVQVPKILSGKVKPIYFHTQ
# In short: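 HEK293 cells stably carrying UAS-beta-lactamase reporter, 2,000/well, given compounds plus R1881 agonist and incubated 16 h at 37C. LiveBLAzer B/G FRET substrate then added for 2 h at room temperature before fluorescence reading.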
# [7] = biological target: Androgen receptor (Homo sapiens) (UniProt P10275); experiment: qHTS assay to identify small molecule agonists of the androgen receptor (AR) signaling pathway (AID 743036; active = well fitted activation curve with a large enough effect in the signal ratio in the repeat runs, with a control signal flat, not every such curve was filed as active; inconclusive = weak or mixed curves, or effect the other way; inactive = no such curve, though single readings can be large or run the other way; the % refers to the signal ratio)
# In short: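 Reporter line: GeneBLAzer AR-UAS-bla-GripTite (HEK293). Steps: plate cells, 4 h rest, add compounds, 16 h at 37C, add LiveBLAzer B/G substrate, 2 h at RT, read fluorescence.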
# [8] = qHTS assay to identify small molecule antagonists of the androgen receptor (AR) signaling pathway using the MDA cell line - cell viability counter screen (AID 743041; also: nearly all actives have a fitted effect of over 45% in size)
# In short: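 Same-well cytotoxicity was assessed by CellTiter-Fluor in MDA-kb2 AR-luc cells after 16 h of compound treatment under R1881 agonism.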
# [9] = biological target: Androgen receptor (Homo sapiens) (UniProt P10275); experiment: qHTS assay to identify small molecule antagonists of the androgen receptor (AR) signaling pathway using the MDA cell line (AID 743042; also: nearly all actives have a fitted effect of over 55% in size)
# In short: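 MDA-kb2 breast carcinoma cells carrying MMTV-luciferase (AR/GR responsive) were co-treated with compounds and the agonist R1881 for 16 h at 37C. Inhibition read as ONE-Glo luminescence; CellTiter-Fluor fluorescence measured in parallel for cytotoxicity.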
# [10] = qHTS assay to identify small molecule antagonists of the thyroid receptor (TR) signaling pathway - cell viability counter screen (AID 743064); also: nearly all actives have a fitted effect of over 50% in size; also: potency is read from the fitted curve at half-maximal effect
# In short: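 Plate GH3.TRE-Luc cells; incubate 4 h at 37 °C; add compound, then T3 to 1 nM final; incubate 23.5 h; add CellTiter-Fluor; incubate 30 min at 37 °C, 5% CO2; read fluorescence.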
# [11] = qHTS assay to identify small molecule antagonists of the thyroid receptor (TR) signaling pathway (AID 743065); also: nearly all actives have a fitted effect of over 55% in size; also: potency is read from the fitted curve at half-maximal effect
# In short: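 GH3.TRE-Luc rat pituitary cells (two TREs driving luciferase) were dosed with compound, then stimulated with 1 nM T3 (final) for 23.5 h at 37 C. ONE-Glo luminescence was the read-out, with CellTiter-Fluor fluorescence as the cytotoxicity counter-screen.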
# [12] = test system: thyroid hormone receptor (rat, GH3 cells); experiment: qHTS assay to identify small molecule agonists of the thyroid receptor (TR) signaling pathway (AID 743066; calls by dose curve)
# [13] = biological target: Estrogen receptor (Homo sapiens) (UniProt P03372); experiment: qHTS assay to identify small molecule antagonists of the estrogen receptor alpha (ER-alpha) signaling pathway (AID 743069; active = well fitted curve in the direction sought with a large enough effect in the signal ratio in the repeat runs, not every such curve was filed as active; inconclusive = weak or mixed curves, or effect the other way; inactive = no such curve, though single readings can be large or run the other way; the % refers to the signal ratio; also: potency is read from the fitted curve at half-maximal effect)
# Estrogen receptor (Homo sapiens), sequence (P03372 whole entry, looked up): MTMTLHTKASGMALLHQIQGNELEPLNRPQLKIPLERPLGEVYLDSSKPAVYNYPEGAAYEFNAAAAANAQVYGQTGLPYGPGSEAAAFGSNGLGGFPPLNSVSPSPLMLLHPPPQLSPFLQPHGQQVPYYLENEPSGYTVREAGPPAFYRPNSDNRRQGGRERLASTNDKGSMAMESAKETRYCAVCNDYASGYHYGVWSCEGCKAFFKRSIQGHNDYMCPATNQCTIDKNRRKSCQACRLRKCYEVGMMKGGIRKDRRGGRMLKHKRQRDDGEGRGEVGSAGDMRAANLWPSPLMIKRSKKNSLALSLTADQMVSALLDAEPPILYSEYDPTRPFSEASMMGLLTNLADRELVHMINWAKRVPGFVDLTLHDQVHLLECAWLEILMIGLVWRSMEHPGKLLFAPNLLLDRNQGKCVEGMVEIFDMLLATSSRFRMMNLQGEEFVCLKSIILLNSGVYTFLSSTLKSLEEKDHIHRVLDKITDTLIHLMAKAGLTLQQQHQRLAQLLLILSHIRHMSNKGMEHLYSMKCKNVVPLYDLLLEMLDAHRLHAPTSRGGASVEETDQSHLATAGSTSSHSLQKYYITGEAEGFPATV
# In short: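 Reporter cells (ER-alpha-bla, HEK293 background) are conditioned overnight in stripped-serum medium (2% charcoal-stripped FBS). Compound and 17beta-estradiol exposure runs 18 hr at 37C, 5% CO2.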
# [14] = qHTS assay to identify small molecule antagonists of the estrogen receptor alpha (ER-alpha) signaling pathway - cell viability counter screen (AID 743074; calls by dose curve;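 also: HEK293 cells carrying ER-alpha-UAS-bla reporter stimulated with 17beta-estradiol; nearly all actives have a fitted effect of over 45% in size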)
# [15] = biological target: Estrogen receptor (Homo sapiens) (UniProt P03372); experiment: qHTS assay to identify small molecule agonists of the estrogen receptor alpha (ER-alpha) signaling pathway (AID 743075; calls by dose curve;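 also: HEK293 GripTite cells with ER-alpha and UAS-driven beta-lactamase reporter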)
# [16] = biological target: Estrogen receptor (Homo sapiens) (UniProt P03372); experiment: qHTS assay to identify small molecule agonists of the estrogen receptor alpha (ER-alpha) signaling pathway using the BG1 cell line (AID 743079); also: nearly all actives have a fitted effect of over 20% in size; also: potency is read from the fitted curve at half-maximal effect
# [17] = qHTS assay to identify small molecule antagonists of the estrogen receptor alpha (ER-alpha) signaling pathway using the BG1 cell line (AID 743080; calls by dose curve;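 also: BG1 cells stimulated with 17beta-estradiol alongside compound; nearly all actives have a fitted effect of over 25% in size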; also: potency is read from the fitted curve at half-maximal effect)
# In short: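 BG1-Luc-4E2 cells (endogenous full-length ER-alpha, 4xERE luciferase) hormone-starved 5 days in charcoal-stripped FBS, plated 4,000/well for 24 h, then compound plus 17beta-estradiol for 21.5 h at 37 C; ONE-Glo luminescence read.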
# [18] = qHTS assay to identify small molecule antagonists of the estrogen receptor alpha (ER-alpha) signaling pathway using the BG1 cell line - cell viability counter screen (AID 743081);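 also: compound given together with 17beta-estradiol as the ER stimulus; nearly all actives have a fitted effect of over 45% in size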; also: potency is read from the fitted curve at half-maximal effect
# Aromatase (Homo sapiens) = Aromatase (Homo sapiens) (UniProt P11511); experiment: qHTS assay to identify aromatase inhibitors (AID 743083); also: nearly all actives have a fitted effect of over 55% in size; also: potency is read from the fitted curve at half-maximal effect
# Aromatase (Homo sapiens), sequence (P11511 whole entry, looked up): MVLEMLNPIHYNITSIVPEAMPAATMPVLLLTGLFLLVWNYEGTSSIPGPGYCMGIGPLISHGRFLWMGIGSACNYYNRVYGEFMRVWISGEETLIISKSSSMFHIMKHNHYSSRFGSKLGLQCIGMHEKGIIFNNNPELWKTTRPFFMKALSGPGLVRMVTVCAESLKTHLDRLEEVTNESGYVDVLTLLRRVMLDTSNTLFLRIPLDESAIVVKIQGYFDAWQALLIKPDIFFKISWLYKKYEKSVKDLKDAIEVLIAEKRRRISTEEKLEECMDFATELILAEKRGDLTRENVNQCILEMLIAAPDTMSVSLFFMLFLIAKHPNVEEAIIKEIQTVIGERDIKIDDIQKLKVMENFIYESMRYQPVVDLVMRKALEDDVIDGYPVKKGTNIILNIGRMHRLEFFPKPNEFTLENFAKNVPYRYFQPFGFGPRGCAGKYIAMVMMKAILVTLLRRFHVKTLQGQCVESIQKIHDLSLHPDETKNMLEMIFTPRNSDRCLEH
# [19] = biological target: Androgen receptor (Homo sapiens) (UniProt P10275); experiment: qHTS assay to identify small molecule agonists of the androgen receptor (AR) signaling pathway using the MDA cell line (AID 743040; also: nearly all actives have a fitted effect of over 20% in size)
# In short: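 Human breast carcinoma MDA-kb2 reporter cells (MMTV-luc, AR/GR elements) were treated for 16 h at 37C in 0% CO2 following a 5 h settling period. Signal was quantified by ONE-Glo luminescence.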
Compound,Potency [1],Potency [2],Potency [3],Potency [4],outcome [5],Potency [6],outcome [7],Potency [8],Potency [9],Potency [10],Potency [11],outcome [12],Potency [13],outcome [14],Potency [15],Potency [16],Potency [17],Potency [18],Potency (Aromatase (Homo sapiens)),Potency [19]
COc1cc(O)c(C(=O)c2ccccc2)cc1S(=O)(=O)O,inactive,inactive,inactive,inactive,inactive,inactive,inactive,inactive,inactive,inactive,inactive,inactive,inactive,inactive,inactive,inactive,inactive,inactive,inactive,
COc1cc2c(c(OC)c1OC)-c1ccc(OC)c(=O)cc1[C@@H](NC(C)=O)CC2,inactive,66.8 nM (active) and 13.5 nM (active) and 7.7 nM (active),66.8 nM (active) and 12 nM (active) and 7.7 nM (active),84.1 nM (active) and 10.7 nM (active) and 7.7 nM (active),inactive,0.0601 µM (active),,inactive,inactive,1.19 µM (active) and 172 nM (active),531 nM (active) and 135 nM (active) and 96.9 nM (active),inactive,15.3 nM [inhibitor] (active) and inactive,inactive,inactive,inactive,119 nM (active) and 42.7 nM (active) and 86.3 nM (active),inactive,inactive,inactive
COCC(C)N (stereo not drawn),inactive,inactive,inactive,inactive,inactive,inactive,inactive,inactive,inactive,,inactive,inactive,inactive,inactive,inactive,inactive,inactive,inactive,inactive,inactive
CCCCNC(=O)NS(=O)(=O)c1ccc(N)cc1,inactive,inactive,inactive,inactive,inactive,,,inactive,,inactive,inactive,inactive,,inactive,,,,inactive,inactive,
CC(C)(C)CC(C)(C)c1ccc(O)c(-n2nc3ccccc3n2)c1,49.7 µM (active),inactive,inactive,inactive,inactive,,,inactive,,,21.1 µM (active) and 62 µM (active) and 27.3 µM (active),inactive,inactive,inactive,inactive,inactive,inactive and 61.1 µM (active),inactive,inactive,
OC[C@@H](O)[C@@H](O)[C@H](O)[C@H](O)CO,inactive,inactive,inactive,inactive,inactive,,,inactive,,inactive,inactive,inactive,inactive,inactive,inactive,inactive,inactive,inactive,inactive,
CCCCCCCCOc1ccc(C(=O)c2ccccc2)c(O)c1,inactive,inactive,inactive and 61.1 µM (active),inactive and 68.6 µM (active),inactive,,,inactive,,,inactive,inactive,inactive,inactive,inactive,inactive,12.3 µM (active) and 12.2 µM (active),inactive,inactive,
O=C1CCCCCN1,inactive,inactive,inactive,inactive,inactive,,,inactive,,inactive,inactive,inactive,,inactive,,,,inactive,inactive,
O=[N+]([O-])c1ccc(O)cc1,inactive,27.3 µM (active) and 61.1 µM (active),inactive and 43.3 µM (active) and 54.5 µM (active),inactive and 54.5 µM (active),inactive,,,inactive,,61.1 µM (active),,,inactive,inactive,inactive,inactive,inactive,inactive,inactive,
Oc1cccc(O)c1,inactive,inactive,inactive,inactive,inactive,,,inactive,,,inactive,inactive,inactive,inactive,inactive,inactive,inactive,inactive,inactive,
CC(C)CC(C)CC(O)CC(C)C (stereo not drawn),inactive,inactive,inactive,inactive,inactive,,,inactive,,inactive,inactive,inactive,,inactive,,,,inactive,inactive,
CCCCCCCC(=O)OCC(O)CO (stereo not drawn),inactive,inactive,inactive,inactive,inactive,,,inactive,,inactive,inactive,inactive,,inactive,,,,inactive,inactive,
CCOC(=O)C(C)(C)Oc1ccc(Cl)cc1,inactive,inactive,inactive,inactive,inactive,,,inactive,,,inactive,inactive,inactive,inactive,inactive,26.6 µM (active) and inactive,inactive,inactive,inactive,
COC1=CC(=O)C[C@@H](C)[C@]12Oc1c(Cl)c(OC)cc(OC)c1C2=O,inactive,26.6 µM (active) and 54 µM (active) and 27.3 µM (active),30.4 µM (active) and 30.6 µM (active),30.4 µM (active) and 27.3 µM (active),inactive,,,inactive,,,11.9 µM (active) and 27.1 µM (active) and 27.3 µM (active),inactive,10.7 µM [inconclusive] (active) and 5.45 µM [inconclusive] (active) and 6.92 µM [inhibitor] (active),inactive,inactive,inactive,inactive,inactive,,
CC(=O)/C=C/C1=C(C)CCCC1(C)C,inactive,inactive,inactive,inactive,inactive,,,inactive,,inactive,inactive,inactive,inactive,inactive,inactive,inactive,inactive,inactive,inactive,
C1CNCCN1,inactive,inactive,inactive and 62.9 µM (active),inactive and 62.9 µM (active),inactive,,,inactive,,inactive,inactive,inactive,inactive,inactive,inactive,inactive and 68 µM (active),inactive,inactive,inactive,

Compound,Potency [1],Potency [2],Potency [3],Potency [4],outcome [5],Potency [6],outcome [7],Potency [8],Potency [9],Potency [10],Potency [11],outcome [12],Potency [13],outcome [14],Potency [15],Potency [16],Potency [17],Potency [18],Potency (Aromatase (Homo sapiens)),Potency [19]
CCn1cc(C(=O)O)c(=O)c2ccc(C)nc21,inactive,inactive,inactive,inactive,inactive,,,inactive,,inactive,inactive,inactive,inactive,inactive,inactive,inactive,inactive,inactive,inactive,
NC(=O)c1ccc([N+](=O)[O-])cc1Cl,inactive,inactive,inactive,inactive,inactive,,,inactive,,inactive,inactive,inactive,,inactive,,,,inactive,inactive,
O=C(O)Cc1cccc2ccccc12,inactive,inactive,inactive,inactive,inactive,,,inactive,,inactive,inactive,inactive,,inactive,,,,inactive,inactive,
C=C(C)OC(C)=O,inactive,inactive,inactive,inactive,inactive,,,inactive,,,inactive,inactive,inactive,inactive,inactive,inactive,inactive,inactive,inactive,
O=C(OCc1ccccc1)c1ccccc1,inactive,inactive,inactive,inactive,inactive,,,inactive,,inactive,inactive,inactive,,inactive,,,,inactive,inactive,
NC(=O)N/N=C/c1ccc([N+](=O)[O-])o1,inactive,inactive and 30.6 µM (active),inactive and 43.3 µM (active),29.8 µM (active) and inactive and 38.6 µM (active),inactive,,,inactive,,inactive,inactive,inactive,inactive,inactive,inactive,inactive,inactive,inactive and 54.5 µM (active),inactive and 62.9 µM (active),
C=C(C)C(N)=O,inactive,inactive,inactive,inactive,inactive,,,inactive,,,inactive,inactive,inactive,inactive,inactive,inactive,inactive,inactive,inactive,
C#C[C@]1(O)CC[C@H]2[C@@H]3CCC4=CC(=O)CC[C@@H]4[C@H]3CC[C@@]21CC,inactive,inactive and 24.3 µM (active),inactive and 27.3 µM (active),inactive and 19.3 µM (active) and 54.5 µM (active),inactive,,,inactive,,inactive,27.3 µM (active),inactive,,inactive,,422 nM (active) and 38.6 nM (active) and 386 nM (active),inactive,inactive,inactive,
CC1(C)O[C@@H]2[C@@H](CO[C@@]3(COS(N)(=O)=O)OC(C)(C)O[C@@H]23)O1,inactive,inactive,inactive,inactive,inactive,,,inactive,,,inactive,inactive,inactive,inactive,inactive,inactive,inactive,inactive,inactive,
COC(=O)C1CCC(C(=O)OC)CC1 (stereo not drawn),inactive,inactive,inactive,inactive,inactive,,,inactive,,inactive,inactive,inactive,inactive,inactive,inactive,inactive,inactive,inactive,inactive,
O=C(O)CCCCC1CCSS1 (stereo not drawn),inactive,inactive,inactive,inactive,inactive,,,inactive,,inactive,inactive,inactive,inactive,inactive,inactive,inactive,inactive,inactive,inactive,
CC(C)(C)NCC(O)c1ccc(O)c(CO)c1 (stereo not drawn),inactive,inactive,inactive,inactive,inactive,,,inactive,,inactive,inactive,inactive,inactive,inactive,inactive,inactive,inactive,inactive,inactive,
C/C=C/c1ccc(O)c(OC)c1,inactive,inactive,inactive,inactive,inactive,,,inactive,,inactive,,,inactive,inactive,inactive,inactive,inactive,inactive,inactive,
CCN(CC)CCOC(=O)c1ccc(N)cc1,inactive,inactive,inactive,inactive,inactive,,,inactive,,inactive,inactive,inactive,,inactive,,,,inactive,inactive,
CCCCCCCCCCCCCCCCCC(=O)OCC(O)CO (stereo not drawn),inactive,inactive,inactive,inactive,inactive,,,inactive,,inactive,inactive,inactive,inactive,inactive,inactive,inactive,inactive,inactive,inactive,
